The test addresses DNA topoisomerase I (Yersinia pestis CO92) (UniProt A0A2S9PM60). In words: Y. pestis Topo-I inhibitors, cleavage product readout, dose response, biochemical, Y. pestis CO92, cherry-pick (AID 588525).

Experimental findings from PubChem BioAssay AID588525 (Broad Institute, 2011) are described below.

The structures appear in SMILES notation. Measured potencies and affinities stand elsewhere. Results filed as inconclusive are left out. Values without a mark were called inactive. Active and inactive are the calls of the source. The rule behind the calls is not given here.

DNA topoisomerase I (Yersinia pestis CO92), sequence (A0A2S9PM60 1-871): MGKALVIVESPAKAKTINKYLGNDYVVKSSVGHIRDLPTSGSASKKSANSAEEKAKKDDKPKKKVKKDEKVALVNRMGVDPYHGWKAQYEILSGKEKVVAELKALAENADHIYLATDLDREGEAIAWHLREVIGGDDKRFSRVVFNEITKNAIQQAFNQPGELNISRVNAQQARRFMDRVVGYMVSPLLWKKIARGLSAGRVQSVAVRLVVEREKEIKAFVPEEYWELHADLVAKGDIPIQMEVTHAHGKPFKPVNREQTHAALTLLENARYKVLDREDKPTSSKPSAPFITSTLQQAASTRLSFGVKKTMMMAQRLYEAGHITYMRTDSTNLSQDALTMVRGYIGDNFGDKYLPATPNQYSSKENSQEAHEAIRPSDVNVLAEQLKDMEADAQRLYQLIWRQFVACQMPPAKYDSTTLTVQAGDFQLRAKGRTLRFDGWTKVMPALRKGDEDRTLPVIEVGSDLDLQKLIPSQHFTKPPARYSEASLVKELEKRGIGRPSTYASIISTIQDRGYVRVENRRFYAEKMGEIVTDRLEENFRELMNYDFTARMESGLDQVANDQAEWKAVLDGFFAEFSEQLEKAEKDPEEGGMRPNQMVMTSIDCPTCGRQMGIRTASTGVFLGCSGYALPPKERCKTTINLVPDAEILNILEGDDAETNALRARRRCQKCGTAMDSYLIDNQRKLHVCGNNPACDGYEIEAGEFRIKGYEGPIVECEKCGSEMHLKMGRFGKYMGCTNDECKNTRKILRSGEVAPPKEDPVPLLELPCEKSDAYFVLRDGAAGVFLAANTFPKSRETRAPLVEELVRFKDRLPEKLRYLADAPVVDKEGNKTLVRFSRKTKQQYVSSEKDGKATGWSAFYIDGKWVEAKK

For the compound `Cc1ccccc1OCC(=O)Nc1ccccc1N1CCCCC1`, the compound was classed as inactive.
For the compound `CCCCCCCCN1[C@@H](CC(C)=O)c2cc(C(F)(F)F)ccc2S1(=O)=O`, the call was inactive.
On to `O=C(COC(=O)CCC1CCCC1)Nc1ccccc1Sc1ccccc1`, for which the outcome was inactive.
On to `Cc1ccc(CSc2nc3c(c(N(C)C)n2)CCCC3)cc1`, for which the call was inactive.
For `CCCCN1CC(COCc2ccccc2)Oc2cccc(F)c2S1(=O)=O` (centres undefined), the compound was called inactive.
On to `CSc1ccccc1NC(=O)COC(=O)c1ccccc1Cc1ccccc1`, for which the compound was called inactive.
Take `CCCCOC(=O)Nc1nnc(/C=C/c2ccc(OC)cc2)s1`: the result was inactive.
On to `Cc1cc(NC(=O)C(C)SCC(=O)N(C)CC(=O)Nc2ccc(F)cc2)no1` (centres undefined), for which the result was inactive.
For `COC(=O)c1ccc(C2C(Oc3ccc(OC)cc3)C(=O)N2CCc2ccc(F)cc2)cc1` (centres undefined), the compound was classed as inactive.
On the same count and under the same terms, under `C[C@H]1CCC(=O)N([C@H](CSc2ccccc2)Cc2ccccc2)CC1` stands “inactive”; under `O=C(OCc1ccccc1)N1CCC2CC1c1c(Cl)cccc12` (centres undefined), “inactive”; under `CCCCC(CC)COC(=O)c1ccccc1C(=O)OCC(CC)CCCC` (centres undefined), “inactive”.
With `CC(C)OC(=O)C(C)(C)Oc1ccc(C(=O)c2ccc(Cl)cc2)cc1`, the compound was classed as inactive.
As to `O=C(NCCn1cc(SCc2ccccc2)c2ccccc21)c1ccccc1F`, the activity (cleavage complex accumulation) was 26.2% [at 5 µM].
As to `O=C(COc1c(Cl)cccc1Cl)Nc1ccccc1N1CCCC1`, the compound was classed as inactive.
For the compound `Cc1ccc2c(Cl)c(C)c(N3CCCCC3)nc2n1`, the result was inactive.
In the case of `COc1ccccc1C(=O)NCCC(=O)N1CC=C(c2ccccc2)CC1`, the compound was classed as inactive.
As for `O=C(NCC1(c2ccccc2)CCCC1)C1(c2ccccc2)CCCC1`, the compound was classed as inactive.
As for `C#CCN(C[C@@H](CC(C)C)NC(=O)OC(C)(C)C)S(=O)(=O)c1ccc(Br)cc1F`, the compound was called inactive.
Take `CCCCn1c(C)cc(C)c(S(=O)(=O)c2ccccc2C)c1=O`: the compound was classed as inactive.
The same measure, in the same setting: the value for `O=C(Cc1ccccc1)CC(CC(=O)c1ccccc1)c1ccccc1` (centres undefined) was “inactive”; that for `CC1CCN(c2oc(Cc3cccc4ccccc34)nc2C#N)CC1` was “inactive”.
As for `COc1ccc(C2CC(c3ccccc3)=NN2C(=O)COC(=O)c2cccc(S(=O)(=O)N3CCOCC3)c2)cc1` (centres undefined), the compound was called inactive.
On the same count and under the same terms, under `CC(=O)c1ccccc1OCc1ccc(C(=O)c2ccccc2)cc1` stands “inactive”.
